“And” between values parts separate entries of the source, which are not always exact repeats. Equal values may be shown once. Screen size: about 86,000 compounds; about 220 (0.26%) were called active.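 How the source made its calls: active means mean growth activity at or below -80% and every replicate also at or below -80%; inconclusive means mean at or below -80% but some replicate above -80%; inactive means mean growth activity above -80%.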 The sample as a whole holds a higher share of actives than the screen did.
assay: C. difficile growth inhibitors, primary screen, HTS (AID 1259249); conditions: Clostridium difficile clinical isolate growth, OD600, 24 h; hits give low values; screened at 16 µg/mL (by protocol);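 further: 0% = DMSO wells and -100% = levofloxacin 16 µg/mL wells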

Growth activity, negative = inhibition, inactive:
CCCNC(=O)N(C)C[C@H]1Oc2ncc(-c3cccc(C#N)c3)cc2C(=O)N([C@@H](C)CO)C[C@@H]1C 2.18%
CCNC(=O)C[C@H]1CC[C@@H]2[C@H](COc3ccc(NC(=O)Nc4cccc(Cl)c4)cc3C(=O)N2C)O1 -2.43%
N[C@@H]1CC[C@H](CCn2cc(C3CC3)nn2)O[C@@H]1CO 5.59%
COc1ccc2c3c(n(C)c2c1)[C@@H](CO)N(C)CC31CN(CC2CC2)C1 1.27%
C/C=C/c1ccccc1[C@H]1[C@@H](C#N)N(C(C)=O)[C@@H]1CO -2.31%
O=C(C[C@H]1C=C[C@H](NC(=O)Nc2cc(F)ccc2F)[C@@H](CO)O1)NCc1ccccn1 -1.08%
CN1C(=O)c2cc(NC(=O)C3CC3)ccc2OC[C@H]2O[C@H](CC(=O)O)CC[C@H]21 3.37%
COc1cccc(NC(=O)N[C@H]2C=C[C@H](CC(=O)NCc3ccccn3)O[C@@H]2CO)c1 6.26%
CC(C)NC(=O)N(C)C[C@H]1Oc2ncc(-c3cccc(C#N)c3)cc2C(=O)N([C@@H](C)CO)C[C@H]1C 5.25%
CC(=O)N1[C@H](CNC(=O)CN(C)C)[C@H](c2ccc(C3=CCCC3)cc2)[C@@H]1CO -3.19%
O=S(=O)(N[C@H]1CC[C@@H](CCNS(=O)(=O)c2ccccc2Cl)O[C@@H]1CO)c1ccccc1 -8.16%
CCCC(=O)Nc1ccc2c(c1)C(=O)N(C)[C@H]1CC[C@@H](CC(=O)NCC(F)(F)F)O[C@@H]1CO2 4.45%
O=C(c1cccc(F)c1)N1CC[C@@H]2[C@H](CO)Nc3ccc(C#Cc4ccccc4)cc3[C@@H]21 0.292%
COc1ccccc1C#Cc1ccc2c(c1)O[C@H](CN(C)Cc1cccnc1)[C@@H](C)CN([C@H](C)CO)S2(=O)=O 2.69%
CO[C@@H]1CN(C)C(=O)c2cc(NC(=O)C3CCCC3)ccc2OC[C@@H](C)N(Cc2ccc(F)cc2)C[C@H]1C 7.43%
CO[C@@H]1CN(C)C(=O)c2cc(NC(=O)C3CC3)ccc2OC[C@@H](C)N(C(=O)c2ccccc2F)C[C@@H]1C -0.472%
Cc1nc(N2[C@H](CO)[C@H](c3ccccc3)[C@H]2CNCC2CCC2)sc1C 8.18%
CCCC(=O)Nc1ccc2c(c1)OC[C@H](C)N(Cc1ccc(F)cc1)C[C@H](C)[C@H](OC)CN(C)C2=O -2.55%
CCC(CO)Oc1cc(NC(=O)c2ccc(Cl)cc2)c2ncn(C(C)C)c2c1 (centres undefined) -0.177%
C[C@@H]1CN([C@@H](C)CO)C(=O)Cc2cc(NC(=O)Nc3ccc(C(F)(F)F)cc3)ccc2O[C@H]1CN(C)Cc1ccc(C(=O)O)cc1 4.68%
N#C[C@H]1[C@@H](c2ccccc2C2=CCCC2)[C@H](CO)N1C(=O)c1cccc(F)c1 -5.69%
COc1ccc(NC(=O)Nc2ccc3c(c2)C(=O)N([C@@H](C)CO)C[C@H](C)[C@H](CN(C)Cc2ccc(C(F)(F)F)cc2)OCCCC[C@H](C)O3)cc1 0.631%
O=C(C[C@@H]1CC[C@@H](NC(=O)c2cccnc2)[C@H](CO)O1)NCCN1CCCCC1 -5.37%
C[C@@H]1CCCCO[C@@H](CN(C)C(=O)NC2CCCCC2)[C@H](C)CN([C@H](C)CO)C(=O)c2cc(NC(=O)Nc3cccc4ccccc34)ccc2O1 2.69%
COc1ccccc1NC(=O)N1CC(=O)N2[C@H](C1)[C@H](c1ccc(C#Cc3ccccc3)cc1)[C@@H]2CO 12.6%
COc1cccc(S(=O)(=O)N(C)C[C@@H]2Oc3ncc(-c4cccc(C(=O)N(C)C)c4)cc3C(=O)N([C@H](C)CO)C[C@H]2C)c1 -3.2%
O=C(Nc1cc(F)ccc1F)N1C[C@H]2[C@@H](c3ccccc31)[C@@H](CO)N2CC1CCCC1 8.3%
CCCC#Cc1ccc([C@@H]2[C@@H](C#N)N(C(=O)C3CC3)[C@H]2CO)cc1 -16.8%
COc1ccc(CN(C)C[C@H]2OCCCC[C@H](C)Oc3ccc(NS(C)(=O)=O)cc3C(=O)N([C@H](C)CO)C[C@@H]2C)cc1 -0.222%
CCCN1[C@H](C(=O)N[C@H](C)c2ccccc2)[C@@H](CO)[C@@H]2Cn3c(ccc(-c4cccc(F)c4)c3=O)[C@@H]21 14.4%
O=C(C[C@H]1C[C@@H]2c3cc(NC(=O)C4CCOCC4)ccc3O[C@@H]2[C@H](CO)O1)NCC1CC1 -3.84%
COCc1cn(CC[C@H]2CC[C@H](NC(=O)Cc3cccnc3)[C@H](CO)O2)nn1 1.58%
COc1ccccc1C(=O)N1C[C@H]2[C@@H](c3ccccc31)[C@H](CO)N2C(=O)C1CC1 -5.43%
CCN1[C@@H]2c3cccc(=O)n3C[C@H]1[C@H](CO)[C@H]2C(=O)NC1Cc2ccccc2C1 -3.73%
CN1c2ccc(-c3cccc(F)c3)cc2[C@H]2[C@H](CCN2C(=O)c2cccc(F)c2)[C@H]1CO -1.71%
C[C@H](NC(=O)[C@@H]1[C@@H](CO)[C@@H]2Cn3c(ccc(-c4cccc(F)c4)c3=O)[C@@H]2N1C)c1ccccc1 -2.53%
COc1cccc(NC(=O)N2C[C@@H](O)COC[C@@H]3O[C@@H](CC(=O)NC4CCC4)CC[C@H]32)c1 5.76%
CCC(=O)N1CC(=O)N2[C@@H](CO)[C@H](c3ccc(C#CC4CCCC4)cc3)[C@@H]2C1 -2.43%
COc1ccc(C#Cc2cccc(-c3nc(C(=O)O)cc4c3[C@@H](CCO)N(S(=O)C(C)(C)C)C4)c2)cc1OC (some centres undefined) -2.07%
CNC[C@H]1OCCCC[C@H](C)Oc2ccc(NC(=O)Nc3ccc(C(F)(F)F)cc3)cc2C(=O)N([C@H](C)CO)C[C@@H]1C 8.32%
CCCNC(=O)C[C@H]1CC[C@H]2[C@@H](COC[C@H](O)CN2C(=O)CC)O1 7.43% and 9.67%

Reference: PubChem BioAssay AID1259249 (Broad Institute, 2017)
